Measured values from PubChem BioAssay (NCATS).
Inconclusive results are not listed. Calls of active or inactive are those of the source. Unless noted, the call rests on the fitted dose curve; in most records, active means well fitted curve in the direction sought with a large enough effect; inconclusive means small, poorly fitted or top-dose-only effect, or another doubt; inactive means no such curve, though single readings can be large; an effect the other way counts as inactive or inconclusive.

Columns and labels:
[1] = target: Ferritin light chain (Equus caballus) (UniProt P02791); assay: qHTS Validation Assay for Identification of Novel General Anesthetics (AID 2323); further: series mostly up to about 77 µM
How it was run: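 Apoferritin from horse spleen (10 uM) was mixed with 1-aminoanthracene at 50% saturation in PBS, then compounds were added. After 10 min at room temperature, fluorescence was read (ex 380 nm, em 535 nm) and normalized to free-probe and complex controls.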

[2] = target: ATP-dependent DNA helicase Q1 (Homo sapiens) (UniProt P46063); assay: qHTS Validation Assay for Inhibitors of RecQ-Like Dna Helicase 1 (RECQ1) (AID 2353)
How it was run: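 RECQ1T1 50 nM; forked duplex (20 bp + 30-nt ss tails) 200 nM, ATP 2 mM final; pH 8.0, 2 mM MgCl2, 2.5 ug/ml poly(dI-dC); 15 min compound preincubation; discontinuous kinetic read over 2 h at RT.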

[3] = target: RecQ-like DNA helicase BLM (Homo sapiens) (UniProt P54132); assay: qHTS Validation Assay for Inhibitors of Bloom's syndrome helicase (BLM) (AID 2364)
How it was run: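 Forked 20-bp duplex substrate (200 nM, TAMRA/BHQ-2) plus 2 mM ATP added after 15 min compound preincubation with 50 nM enzyme, pH 8.0, poly(dI-dC) 2.5 ug/ml. Strand separation followed by fluorescence (525/598 nm) over 2 h, normalized to enzyme-free and DMSO controls.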

[4] = Cytometric Cell-Based qHTS for Inhibitors of the mTORC1 Signaling Pathway in MEF (Tsc2-/-, p53-/-) Cells (AID 2660);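 further: Tsc2 and p53 null MEFs carrying empty vector with compound for 24 h; percent of cells above a phospho-rpS6 to PI ratio cutoff in each well; series mostly up to about 38 µM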
How it was run: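 Cells are plated, treated with compound for 24 hrs at 37 degree Celsius, then fixed, blocked and immunostained for phospho-rpS6 Ser235/236. Propidium iodide counterstain follows. Per-well % positive cells is derived from the PI-normalized phospho-S6 signal.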

[5] = High Content Imaging Cell-Based qHTS for Inhibitors of the mTORC1 Signaling Pathway in MEF (Tsc2-/-, p53-/-) Cells (AID 2666);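 further: percent of cells scored positive for phospho-rpS6 Ser235/236 immunostaining by imaging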
How it was run: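 Tsc2-/-, p53-/- MEFs (empty-vector stable) grown in DMEM + 10% FBS were exposed to compounds for 24 hrs at 37 degree Celsius, fixed, and stained with Alexa-488 anti-phospho-rpS6 Ser235/236 plus Hoechst. Imaging gave the percentage of positive cells per well.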

[6] = High Content Imaging Cell-Based qHTS for Inhibitors of the mTORC1 Signaling Pathway in MEF Cells (AID 2667);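 further: Tsc2-/- p53-/- MEFs stably re-expressing wild-type Tsc2 exposed 24 h; series mostly up to about 38 µM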
How it was run: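 Tsc2-/-, p53-/- MEFs stably re-expressing WT Tsc2, grown in DMEM + 10% FBS, were treated with compounds for 24 hrs at 37 degree Celsius, fixed, and stained with Alexa-488 phospho-rpS6 Ser235/236 antibody plus Hoechst; results given as % positive cells.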

[7] = Cytometry Cell-Based qHTS for Inhibitors of the mTORC1 Signaling Pathway in MEF cells (AID 2668);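 further: Tsc2-/- p53-/- mouse embryonic fibroblasts stably re-expressing wild-type Tsc2; percent cells positive for phospho-rpS6 Ser235/236 relative to propidium iodide stain; series mostly up to about 38 µM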
How it was run: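 Pathway inhibition in WT Tsc2-rescued Tsc2-/-, p53-/- MEFs is measured as the Alexa-488 phospho-rpS6 to propidium iodide intensity ratio after 24 hrs of compound at 37 degree Celsius. PI-stained cell number gives viability.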

[8] = Validation screen for small molecules that induce DNA re-replication in MCF 10A normal breast cells (AID 463097); further: nearly all actives have a fitted effect of over 60% in size; further: potency means the concentration at half of the fitted maximal effect
How it was run: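 DNA re-replication was detected as a rise in nuclei with elevated Hoechst fluorescence after a 48 hr compound exposure of MCF 10A cells at 37 C.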

[9] = target: Ubiquitin carboxyl-terminal hydrolase 2 (Homo sapiens) (UniProt O75604); assay: qHTS Validation Assay for Inhibitors of Ubiquitin-specific Protease USP2a Using CHOP2 as the Reporter (AID 463106)
How it was run: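 Readout was coupled fluorescence (Ex 485/Em 531 nm), read 60 min after adding 25 nM final Ub-CHOP2 and 25 nM reporter substrate. Beforehand, 10 nM final USP2 core had 30 min at RT with compound in pH 8.0 buffer. Curves were fitted after normalization to NEM and flagged for artifacts using time-zero reads.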

[10] = target: DNA polymerase III PolC-type (Bacillus subtilis (strain 168)) (UniProt P13267); assay: qHTS Validation Assay for the Inhibitors of DNA Replication in Gram-Positive Bacteria (AID 485295); further: potency means the concentration at half of the fitted maximal effect
How it was run: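 Primed replication of single-stranded M13Gori by a four-protein B. subtilis holoenzyme is measured at room temperature. Double-stranded product is quantified by PicoGreen fluorescence after an EDTA stop; inhibition is scaled between DMSO and EDTA controls.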

[11] = target: Tumor susceptibility gene 101 protein (Homo sapiens) (UniProt Q99816); assay: qHTS Validation Assay for Iinhibitors of HIV-1 Budding by Blocking the Interaction of PTAP/TSG101 (AID 485342; calls by dose curve)
How it was run: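 Fluorescence anisotropy measured PTAP-Tsg101 interaction. Final concentrations were 10 uM protein domain and 50 nM labeled peptide, equilibrated 20 min at room temperature.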

[12] = target: Beta-2 adrenergic receptor (Homo sapiens) (UniProt P07550); assay: qHTS validation assay of beta-arrestin-biased ligands of beta2-adrenergic receptor (AID 485366)
How it was run: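 Compound series up to 46 microM applied to beta2-AR/beta-arrestin Tango cells, 18 hr, 37 degrees C, 5% CO2. Read-out: tTA-driven luciferase luminescence, converted to %Activity; concentration-response curves assigned curve classes.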

[13] = Quantitative high throughput screen for delayed death inhibitors of the malarial parasite plastid, 96 hour incubation (AID 488745); further: nearly all actives have a fitted effect of over 70% in size; further: potency means the concentration at half of the fitted maximal effect
How it was run: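 Readout is firefly luciferase luminescence from an integrated reporter in P. falciparum; lower signal marks inhibited growth. Cultures at 2% hematocrit and 0.1% parasitemia were treated with compound across two generations (96 h, 37 C, 5% CO2).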

[14] = qHTS Assay for Identification of Small Molecule Inducers of Hypoxia Response (AID 2120; active means well fitted curve in the direction sought with a large enough effect in the signal ratio, with a control signal flat, not every such curve was filed as active; the % refers to the signal ratio)
How it was run: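 Cell-based qHTS for reporter induction: hypoxia response element controlled beta-lactamase in ME-180 cells. Compounds incubated 17 h at 37 degrees C; activity from blue/green (460/530 nm) ratio, inducers ranked by AC50.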

[15] = target: ATP-dependent 6-phosphofructokinase (Trypanosoma brucei brucei) (UniProt O15648); assay: qHTS Validation Assay to Find Inhibitors of T. brucei phosphofructokinase (AID 485368); further: potency means the concentration at half of the fitted maximal effect
How it was run: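 qHTS format, up to 57 uM. PFK 1.25 nM; F6P 0.5 mM; ATP 0.1 mM; 5 mM MgCl2, 0.01% Tween20, 0.1% BSA; 0.1 M TEA pH 8.0; 45 min RT; ADP-Glo readout; no-enzyme control = full inhibition.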

[16] = qHTS Validation Assay to Find Inhibitors of Chronic Active B-Cell Receptor Signaling (AID 485345; active means well fitted curve in the direction sought with a large enough effect in the main read-out, with a control signal flat, not every such curve was filed as active)
How it was run: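 Read-out: ratio of filter-corrected green (IkappaBalpha fusion) to red (native) luciferase signal in doxycycline-induced TMD8 cells after 4 h at 37C. Titration spanned 46 uM–3 nM; Data were normalised to basal cells and 10 uM MG-132 wells.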

Measured: Potency

Sequence of RecQ-like DNA helicase BLM (Homo sapiens) (P54132 whole entry, looked up): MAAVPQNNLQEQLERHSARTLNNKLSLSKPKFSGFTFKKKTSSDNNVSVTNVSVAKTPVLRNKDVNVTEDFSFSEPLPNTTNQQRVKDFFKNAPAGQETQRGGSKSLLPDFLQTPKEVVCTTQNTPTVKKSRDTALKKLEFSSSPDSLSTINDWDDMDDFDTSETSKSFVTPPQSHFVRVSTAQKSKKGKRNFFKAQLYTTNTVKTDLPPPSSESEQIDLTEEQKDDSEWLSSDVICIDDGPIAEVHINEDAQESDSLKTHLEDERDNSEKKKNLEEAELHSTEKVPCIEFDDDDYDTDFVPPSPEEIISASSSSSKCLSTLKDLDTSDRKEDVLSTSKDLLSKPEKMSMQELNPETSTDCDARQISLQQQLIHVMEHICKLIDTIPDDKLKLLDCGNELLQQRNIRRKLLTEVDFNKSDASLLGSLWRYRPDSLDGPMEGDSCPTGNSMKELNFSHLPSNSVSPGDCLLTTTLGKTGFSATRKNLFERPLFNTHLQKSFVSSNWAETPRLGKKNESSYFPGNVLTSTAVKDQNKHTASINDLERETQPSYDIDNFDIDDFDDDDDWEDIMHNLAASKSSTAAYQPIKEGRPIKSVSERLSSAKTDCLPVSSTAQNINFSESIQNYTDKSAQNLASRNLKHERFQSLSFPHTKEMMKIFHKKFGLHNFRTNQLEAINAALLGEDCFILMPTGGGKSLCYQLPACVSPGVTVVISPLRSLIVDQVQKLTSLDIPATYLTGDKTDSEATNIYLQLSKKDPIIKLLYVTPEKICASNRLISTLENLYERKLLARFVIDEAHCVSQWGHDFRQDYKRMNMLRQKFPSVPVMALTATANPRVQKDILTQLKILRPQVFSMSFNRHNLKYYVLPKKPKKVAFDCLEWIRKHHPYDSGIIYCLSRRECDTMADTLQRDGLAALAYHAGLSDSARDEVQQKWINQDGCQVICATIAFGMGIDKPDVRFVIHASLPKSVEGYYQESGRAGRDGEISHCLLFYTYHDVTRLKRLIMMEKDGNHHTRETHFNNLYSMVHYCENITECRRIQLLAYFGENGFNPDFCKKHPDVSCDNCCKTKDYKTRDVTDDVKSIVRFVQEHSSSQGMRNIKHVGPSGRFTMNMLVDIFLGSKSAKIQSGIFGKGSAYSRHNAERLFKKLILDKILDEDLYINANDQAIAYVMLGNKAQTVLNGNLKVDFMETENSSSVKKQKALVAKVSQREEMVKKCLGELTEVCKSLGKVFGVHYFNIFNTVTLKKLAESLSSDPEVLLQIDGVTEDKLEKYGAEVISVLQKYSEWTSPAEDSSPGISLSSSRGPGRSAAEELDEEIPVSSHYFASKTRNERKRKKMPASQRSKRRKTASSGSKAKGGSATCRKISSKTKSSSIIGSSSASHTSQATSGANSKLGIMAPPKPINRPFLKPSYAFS
Sequence of Ubiquitin carboxyl-terminal hydrolase 2 (Homo sapiens) (O75604 whole entry, looked up): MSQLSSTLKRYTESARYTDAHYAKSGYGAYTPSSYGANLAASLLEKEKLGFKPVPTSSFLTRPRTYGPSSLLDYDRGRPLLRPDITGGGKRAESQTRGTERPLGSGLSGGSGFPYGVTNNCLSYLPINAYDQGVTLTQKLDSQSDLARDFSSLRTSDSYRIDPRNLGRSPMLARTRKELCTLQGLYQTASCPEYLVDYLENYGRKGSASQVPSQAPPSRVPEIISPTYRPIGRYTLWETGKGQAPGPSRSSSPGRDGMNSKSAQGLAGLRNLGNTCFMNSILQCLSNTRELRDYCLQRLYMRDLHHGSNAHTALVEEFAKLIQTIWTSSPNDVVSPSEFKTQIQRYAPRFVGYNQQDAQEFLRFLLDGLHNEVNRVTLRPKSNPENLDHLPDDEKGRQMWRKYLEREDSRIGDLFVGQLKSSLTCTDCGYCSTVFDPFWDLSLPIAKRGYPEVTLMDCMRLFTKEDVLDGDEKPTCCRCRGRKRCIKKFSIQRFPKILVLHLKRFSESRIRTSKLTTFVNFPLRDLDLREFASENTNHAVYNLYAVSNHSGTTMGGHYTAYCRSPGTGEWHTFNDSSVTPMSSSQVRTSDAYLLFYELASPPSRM
Sequence of ATP-dependent DNA helicase Q1 (Homo sapiens) (P46063 whole entry, looked up): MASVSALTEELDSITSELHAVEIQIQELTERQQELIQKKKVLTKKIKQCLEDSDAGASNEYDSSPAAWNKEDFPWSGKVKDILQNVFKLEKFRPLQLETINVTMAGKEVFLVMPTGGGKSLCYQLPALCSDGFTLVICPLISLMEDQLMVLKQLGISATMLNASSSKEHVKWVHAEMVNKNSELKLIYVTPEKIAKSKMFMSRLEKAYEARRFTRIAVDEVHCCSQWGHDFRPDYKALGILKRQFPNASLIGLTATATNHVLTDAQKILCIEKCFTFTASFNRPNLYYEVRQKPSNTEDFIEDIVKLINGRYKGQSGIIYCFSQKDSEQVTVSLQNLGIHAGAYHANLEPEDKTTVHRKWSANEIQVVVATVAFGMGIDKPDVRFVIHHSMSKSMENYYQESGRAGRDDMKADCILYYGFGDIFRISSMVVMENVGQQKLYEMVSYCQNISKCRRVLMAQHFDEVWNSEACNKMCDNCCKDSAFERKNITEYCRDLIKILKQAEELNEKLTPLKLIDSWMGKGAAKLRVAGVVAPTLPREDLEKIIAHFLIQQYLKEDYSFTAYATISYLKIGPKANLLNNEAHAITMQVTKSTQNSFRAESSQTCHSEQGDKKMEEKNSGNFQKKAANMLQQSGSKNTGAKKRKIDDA
Sequence of Beta-2 adrenergic receptor (Homo sapiens) (P07550 whole entry, looked up): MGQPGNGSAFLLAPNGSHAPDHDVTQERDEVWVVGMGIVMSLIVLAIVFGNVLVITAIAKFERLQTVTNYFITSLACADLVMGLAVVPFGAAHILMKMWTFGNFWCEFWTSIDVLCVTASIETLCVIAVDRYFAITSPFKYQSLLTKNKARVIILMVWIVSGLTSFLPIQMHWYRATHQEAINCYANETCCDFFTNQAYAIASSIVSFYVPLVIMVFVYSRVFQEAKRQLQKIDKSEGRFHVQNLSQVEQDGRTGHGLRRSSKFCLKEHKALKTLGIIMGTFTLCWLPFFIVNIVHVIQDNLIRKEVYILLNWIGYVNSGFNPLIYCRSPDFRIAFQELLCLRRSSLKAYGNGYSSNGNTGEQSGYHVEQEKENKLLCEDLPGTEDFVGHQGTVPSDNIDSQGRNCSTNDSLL
Sequence of Tumor susceptibility gene 101 protein (Homo sapiens) (Q99816 whole entry, looked up, the tested form may be a part): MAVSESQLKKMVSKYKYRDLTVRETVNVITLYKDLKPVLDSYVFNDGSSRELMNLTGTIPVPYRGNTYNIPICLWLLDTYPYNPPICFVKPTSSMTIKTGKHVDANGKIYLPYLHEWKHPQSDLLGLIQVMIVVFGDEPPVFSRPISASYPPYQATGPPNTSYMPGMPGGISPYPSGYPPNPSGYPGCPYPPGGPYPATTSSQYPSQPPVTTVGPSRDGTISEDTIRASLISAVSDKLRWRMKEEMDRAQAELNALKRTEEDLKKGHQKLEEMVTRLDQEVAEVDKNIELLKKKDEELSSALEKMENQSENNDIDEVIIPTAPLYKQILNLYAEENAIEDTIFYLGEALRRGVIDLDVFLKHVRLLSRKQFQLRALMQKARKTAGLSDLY
Sequence of DNA polymerase III PolC-type (Bacillus subtilis (strain 168)) (P13267 whole entry, looked up): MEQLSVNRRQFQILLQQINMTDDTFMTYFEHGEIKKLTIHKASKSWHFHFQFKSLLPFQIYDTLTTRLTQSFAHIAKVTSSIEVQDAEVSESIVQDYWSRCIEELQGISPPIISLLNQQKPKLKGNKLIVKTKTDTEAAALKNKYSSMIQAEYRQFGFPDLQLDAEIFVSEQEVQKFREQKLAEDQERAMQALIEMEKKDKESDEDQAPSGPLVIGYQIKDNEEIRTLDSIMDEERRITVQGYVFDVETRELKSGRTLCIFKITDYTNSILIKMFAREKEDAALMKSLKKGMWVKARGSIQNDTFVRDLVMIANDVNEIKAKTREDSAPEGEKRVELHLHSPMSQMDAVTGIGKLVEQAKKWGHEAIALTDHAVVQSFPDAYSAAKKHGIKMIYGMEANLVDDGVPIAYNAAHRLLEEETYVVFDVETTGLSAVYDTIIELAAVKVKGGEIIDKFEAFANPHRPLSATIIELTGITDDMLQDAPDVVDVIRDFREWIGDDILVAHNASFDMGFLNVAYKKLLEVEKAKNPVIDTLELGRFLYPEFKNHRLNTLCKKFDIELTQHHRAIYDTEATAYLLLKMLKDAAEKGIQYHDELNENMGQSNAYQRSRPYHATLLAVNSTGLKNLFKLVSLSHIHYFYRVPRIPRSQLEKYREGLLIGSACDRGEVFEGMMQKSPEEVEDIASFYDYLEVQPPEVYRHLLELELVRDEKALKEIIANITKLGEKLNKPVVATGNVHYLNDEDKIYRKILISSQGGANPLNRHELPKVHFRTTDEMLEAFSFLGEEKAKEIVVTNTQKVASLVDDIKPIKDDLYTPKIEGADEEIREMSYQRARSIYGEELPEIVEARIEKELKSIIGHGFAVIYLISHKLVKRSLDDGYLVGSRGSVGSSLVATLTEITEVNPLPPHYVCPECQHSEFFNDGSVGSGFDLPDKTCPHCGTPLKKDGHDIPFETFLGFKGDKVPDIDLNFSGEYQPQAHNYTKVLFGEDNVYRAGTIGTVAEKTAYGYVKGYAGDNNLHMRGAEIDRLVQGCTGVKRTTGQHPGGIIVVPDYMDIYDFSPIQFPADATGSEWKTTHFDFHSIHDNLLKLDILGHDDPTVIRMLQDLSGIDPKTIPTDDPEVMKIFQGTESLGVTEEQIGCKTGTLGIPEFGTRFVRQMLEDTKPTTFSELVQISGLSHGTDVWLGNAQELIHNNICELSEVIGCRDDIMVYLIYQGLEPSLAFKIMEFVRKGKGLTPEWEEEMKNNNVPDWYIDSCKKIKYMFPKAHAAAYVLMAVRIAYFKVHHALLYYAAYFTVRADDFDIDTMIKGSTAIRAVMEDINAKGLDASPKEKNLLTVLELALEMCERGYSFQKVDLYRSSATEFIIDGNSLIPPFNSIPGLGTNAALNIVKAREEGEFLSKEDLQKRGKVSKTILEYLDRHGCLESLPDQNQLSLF

COc1ccc(/C=C/C(=O)Nc2ccccc2C(=O)O)cc1OC
not listed: [13] | [14] | [15] | [16]
inactive: all other assays above

N.N.O=C(O)C1(C(=O)O)CCC1.[Pt]
inactive: [1] | [2] | [8] | [13]

O=c1cc(-c2ccccc2)oc2ccccc12
inactive: [14]

S=c1[nH]c2ccccc2s1
inactive: [14]

Clc1ccc(N2CCN(Cc3c[nH]c4ncccc34)CC2)cc1
not listed: [5] | [14] | [16]
inactive: all other assays above

CCN1/C(=C/C(C)=O)Sc2ccc(OC)cc21
not listed: [3] | [7] | [14] | [16]
inactive: all other assays above

Nc1ccc(O)c(C(=O)O)c1
inactive: [14]

Cn1cc(C2=C(c3ccc(Cl)cc3Cl)C(=O)NC2=O)c2ccccc21
not listed: [1] | [2] | [8] | [9] | [14] | [16]
inactive: all other assays above

Oc1ccccc1O
inactive: [1] | [2] | [5] | [9] | [10] | [11] | [12] | [13]

COc1cc(/C=C/C(=O)CC(=O)/C=C/c2ccc(O)c(OC)c2)ccc1O
inactive: [14]

Cc1ccc(O)c(N=Nc2ccccc2)n1
active: [15] 15.1 µM
not listed: [1] | [14]
inactive: all other assays above

CN(C)c1ccc(N=NS(=O)(=O)O)cc1
inactive: [14]

O=C1CN(/N=C/c2ccc([N+](=O)[O-])o2)C(=O)N1
inactive: [14]

O=C(O)c1cc([N+](=O)[O-])ccc1NCCCc1ccccc1
not listed: [1] | [3] | [14] | [15] | [16]
inactive: all other assays above

COc1cc(OC)c(/C=C2/C(=O)Nc3ccccc32)c(OC)c1
inactive: [2] | [4] | [5] | [6] | [9] | [10] | [11] | [12] | [13]

CN=c1nc(-c2ccccc2)n(-c2ccccc2)s1
active: [8] 11.2 µM | [10] 26.7 µM | [15] 10.7 µM
not listed: [3] | [4] | [5] | [14]
inactive: all other assays above

CNCC[C@H](Oc1ccc(C(F)(F)F)cc1)c1ccccc1
inactive: [2] | [5] | [9] | [10] | [11] | [12]

O=C(O)/C=C\C(=O)O
inactive: [14]

CCCCCCCCCCCCCCCCCC(=O)O
inactive: [14]

CC(C)NC[C@H](O)COc1cccc2[nH]ccc12
not listed: [3] | [14] | [15]
inactive: all other assays above

C#C[C@]1(O)CC[C@H]2[C@@H]3CCc4cc(O)ccc4[C@H]3CC[C@@]21C
inactive: [14]

Nc1nc2ccc([N+](=O)[O-])cc2s1
inactive: [14]

CCCOC(=O)c1ccc(O)cc1
inactive: [14]

CCCCC/C=C\CC(O)/C=C/c1cccc(CC(O)CCCCO)n1 (stereo unspecified)
not listed: [7] | [13] | [14] | [16]
inactive: all other assays above

CN1CCc2cc(NC(=O)Nc3cccnc3)ccc21
not listed: [3] | [7] | [13] | [14] | [15] | [16]
inactive: all other assays above

c1ccc2sc(SSc3nc4ccccc4s3)nc2c1
inactive: [14]

C=C[C@@H]1CN2CC[C@@H]1C[C@H]2[C@H](O)c1ccnc2ccc(OC)cc12
active: [13] 0.0329 µM
not listed: [9] | [14] | [15]
inactive: all other assays above
